TDP1 cell noCPT – qHTS for Inhibitors of human tyrosyl-DNA phosphodiesterase 1 (TDP1): qHTS in cells in absence of CPT; AID 686978, 2013; Potency, µM (series often up to 46.2 µM), inactives show at the top dose activity change, negative = growth inhibition, usual class: inhibitors; 420,000 tested, 15% active; DT40 Tdp1-/- hTDP1 cells, no CPT, ATP luminescence, 48 h; note: potency is the fitted concentration of half-maximal effect; nearly all actives have a fitted effect of over 55% in size
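DT40 Tdp1-/-;hTDP1 cells, no CPT (DMSO vehicle only), 400 cells/well; compounds pin-transferred; ≥48 hr, 37 °C; CellTiter-Glo 30 min RT dark, luminescence read.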
ELG1 DNA repair – blocks ELG1-dependent DNA repair in HEK293T cells; 330,000 tested, 2.3% active; HEK293T ELG1-luciferase reporter, luminescence, 16 h; DNA damage induced by 5-fluorouridine; Potency, µM (highest dose often 46.1 µM), for the others: at the top dose activity change, negative = inhibition, hits mostly inhibitors; note: potency is the fitted concentration of half-maximal effect; nearly all actives have a fitted effect of over 55% in size
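Cells (2,000 per well) received 5-fluorouridine plus test compound or DMSO and were incubated 16 hr at 37 °C, 5% CO2. Luciferase activity was read by luminescence 30 min after ONE-Glo addition; signal suppression marked inhibition of damage-induced ELG1 function.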
HT1080 IDH1KD tx – kills HT-1080 cells with IDH1 knockdown; 360,000 tested, 2% active; AID 686971; HT-1080 IDH1 knockdown viability, ATP luminescence, 48 h; Potency, µM (highest dose often 46.1 µM), for the others: top-dose activity, negative = toxicity, most hits filed as cytotoxic;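 note: potency is the fitted concentration of half-maximal effect; 0% = DMSO wells and -100% = cell-free medium wells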
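Cytotoxicity counter-line: IDH1KD HT-1080, 48 h, CellTiter-Glo. Curves classed by r2, magnitude and activity.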
IL-1B inflam inh – inhibitors of inflammasome signaling (IL-1 beta secretion); THP-1 LPS/ATP IL-1B secretion, AlphaLISA, 16 h; active compounds read low; activity change, % at 57.5 µM; 360,000 tested, 4.7% active; AID 743279; in the data active = activity change below about -50%; inconclusive = mostly about -30% to -49%
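THP-1 cells pretreated 1 hr with compounds (up to 57.5 uM final), then stimulated with LPS (250 ng/mL final) plus ATP (1.25 mM final); secreted IL-1B measured by AlphaLISA after 16 hr, decreased signal indicating inhibition.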
HT1080NT lethal – kills 2HG-producing HT-1080-NT fibrosarcoma cells; Potency, µM (series often up to 46.1 µM), for inactives: at the top dose activity, negative = less viability, hits mostly cytotoxic; 360,000 tested, 1.6% active; HT-1080-NT fibrosarcoma viability, CellTiter-Glo ATP luminescence, 48 h;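 note: NT is the 2HG producing partner of a matched IDH1 knockdown line; potency is the fitted concentration of half-maximal effect; 0% = DMSO-treated cells and -100% = media-only wells without cells; nearly all actives have a fitted effect of over 55% in size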
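Compounds were tested in concentration-response format on HT-1080-NT cells for 48 hours at 37 degrees C. Cell viability came from CellTiter-Glo luminescence; curves were classified by r2, response magnitude and activity.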
DT40 TDP1 CPT – DT40-hTDP1 cell growth loss with CPT | chicken DT40 Tdp1-/-;hTDP1 cells + 20 nM CPT, ATP luminescence, 48 h | Potency, µM (highest dose often 46.2 µM), for the others: top-dose activity change, negative = growth inhibition, hits mostly inhibitors | 420,000 tested, 12% active | AID 686979; note: potency is the fitted concentration of half-maximal effect; nearly all actives have a fitted effect of over 55% in size
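Chicken DT40 Tdp1-/- cells stably complemented with human TDP1 were seeded at 400 cells/well in medium containing 20 nM camptothecin, exposed to pin-transferred compounds, and grown at 37 °C for at least 48 hr. Viability was read as ATP luminescence.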
Active calls of the source: *; ? = inconclusive; nt = no result given. Hits are enriched below; roughly 19% of the tested compounds scored in any of these assays. Unless noted, calls come from the whole dose curve; as a rule, active = well fitted curve in the direction sought with a large enough effect; inconclusive = small, poorly fitted or top-dose-only effect, or another doubt; inactive = no such curve, though single readings can be large; an effect the other way counts as inactive or inconclusive. Unless noted, % is set by controls: 0 for no effect and ±100 for the full control effect.

SMILES	TDP1 cell noCPT	ELG1 DNA repair	HT1080 IDH1KD tx	IL-1B inflam inh	HT1080NT lethal	DT40 TDP1 CPT
O=C(Nc1cccc(NC(=O)C2CC3CCCC(C2)C3=O)n1)C1CC2CCCC(C1)C2=O (stereo unspecified)	18.4µM*	?	-5.4%	-9.8	-3.7%	?
Cc1ccc(NC(=O)CCS(=O)(=O)c2ccc3nc(C)sc3c2)c(C)c1	-7.0%	nt	nt	nt	nt	-11.6%
CCCCNC(=O)CCc1c(C)nc2c(c(C)nn2-c2ccccc2)c1C	18.4µM*	-25.0%	-1.2%	-9.6	2.2%	18.4µM*
COc1ccccc1Cc1c(C(C)(C)C)nc2cc(C)c(Br)c(C)n12	16.4µM*	nt	11.8%	66.9	15.9%	25.9µM*
O=C(CN1C(=O)C2CC=CCC2C1=O)Nc1ccc(OC(F)(F)F)cc1 (stereo unspecified)	0.8%	23.2%	-4.6%	5.9	1.0%	?
CCOC(=O)c1cc(OCC)c2c(ccc3ccccc32)n1	?	nt	-2.9%	18.2	4.4%	-25.9%
CC(C)Nc1ncnc2c1ncn2[C@H]1CN(Cc2cccs2)C[C@@H](CO)O1	-22.6%	nt	19.4%	-14.3	?	-4.9%
CN(Cc1ccccc1)C(=O)COc1ccccc1Cl	?	-3.5%	14.0%	-13.1	-7.7%	-7.8%
Oc1ccc(/C=N/Nc2ccnc3cc(Cl)ccc23)cc1O	13µM*	27.0%	?	79.7	?	13µM*
CC(C)(CO)N=C1NS(=O)(=O)c2cc([N+](=O)[O-])ccc21	?	1.9%	1.7%	56.5	0.0%	-16.9%
Cc1ccc(CN2CCC(C3(c4ccccn4)NC(=O)N(CC4CCCO4)C3=O)CC2)cc1C (stereo unspecified)	-17.3%	nt	nt	nt	nt	8.8%
CC(C)(C)S(=O)N1Cc2cc(C(=O)NCC(F)(F)F)nc(-c3cccc(-c4cccc(F)c4)c3)c2[C@@H]1CCO (stereo partly specified)	18.4µM*	nt	20.6µM*	-2.2	?	18.4µM*
COc1ccccc1/C=C1\SC(N2CCC(C)CC2)=NC1=O	23.1µM*	0.4%	10.6%	?	6.9%	?
CSc1ccc(CN2CCN(C(=O)c3ccc([N+](=O)[O-])cc3)CC2)cc1	20.6µM*	?	?	-25.0	-15.2%	?
CC[n+]1c(/C=C2/C=C(C)CC(C)(C)C2)sc2ccc(OC)cc21	1.16µM*	6.3%	?	-112.3*	20.6µM*	2.31µM*
O=C(O)c1ccc([N+](=O)[O-])cc1-c1cc([N+](=O)[O-])ccc1C(=O)O	-24.1%	nt	6.7%	20.6	-1.1%	5.0%
CC(=O)Nc1ccc2nc(-c3cc(C)ccc3C)[nH]c2c1	3.26µM*	nt	nt	nt	nt	3.26µM*
CCOc1ccccc1NC(c1nnc(-c2ccccc2)o1)c1ccc(F)cc1Cl (stereo unspecified)	20.6µM*	nt	nt	nt	nt	?
CC(=O)Nc1nc2ccccc2n1CCOc1ccccc1	?	?	-28.4%	24.2	-19.7%	?
Cc1c(Cl)cccc1-n1ncc(C(=O)NCCN2CCN(C)CC2)c1C1CCN(C(=O)OC(C)(C)C)CC1	25.9µM*	nt	nt	nt	nt	?
CCN(C(=O)COC(=O)c1ccccc1Cc1ccccc1)c1c(N)n(Cc2ccccc2)c(=O)[nH]c1=O	?	nt	-3.7%	-5.4	-5.5%	?
Nc1ccc2c(C(F)(F)F)cc(C(F)(F)F)nc2n1	-6.9%	5.3%	-0.2%	62.0	0.6%	3.3%
Cc1nn(Cc2ccccc2)c(Cl)c1C(=O)OCC#N	-11.8%	-10.5%	1.9%	7.9	1.2%	1.8%
CCOc1ccc(NC(=O)Cn2c(=O)n(Cc3nc(-c4ccccc4)no3)c(=O)c3cc4c(cc32)OCO4)cc1	-11.5%	nt	nt	nt	nt	-6.6%
O=C(NCCc1ccccc1)c1ccc2nc(N3CCOCC3)sc2c1	?	28.6%	4.4%	8.0	-2.0%	-7.1%
SMILES	TDP1 cell noCPT	ELG1 DNA repair	HT1080 IDH1KD tx	IL-1B inflam inh	HT1080NT lethal	DT40 TDP1 CPT
O=C(Cc1ccccc1)Nc1ncccc1Cl	?	nt	18.7%	nt	3.3%	8.9%
Cc1cccc(NC(=S)N(C)Cc2cn(C)c3ccccc23)c1	16.4µM*	?	-1.3%	-23.9	-2.3%	25.9µM*
CC(=O)c1c(O)cc(O)c(C(C)=O)c1O	?	?	18.4µM*	39.3	13µM*	20.6µM*
COc1ccc(N2CCN(C(=O)CNC(=O)Cc3ccc(Cl)cc3)CC2)cc1	5.8µM*	-17.6%	20.6µM*	0.0	?	5.17µM*
CCCCOn1c(C)c(C(=O)OCC)c2c3nonc3ccc21	?	nt	0.1%	-12.2	-1.9%	?
O=C(NCc1nc2ccccc2[nH]1)C1=C[C@H](c2csc3ccccc23)C[C@H](OCc2ccc(CO)cc2)O1	14.6µM*	?	-19.2%	-28.7	-4.5%	?
N#C/C(=N\Nc1cccc(C(F)(F)F)c1)C(=O)c1ccsc1	5.8µM*	?	?	?	4.61µM*	5.17µM*
Cc1c(/C=N/NC(=O)c2cccnc2)c2ccccn2c1C(=O)c1ccc(F)cc1	nt	18.4µM*	nt	nt	nt	nt
Clc1cccc(CNc2ccn3nc(-c4cccc(OCc5ccccc5)c4)cc3n2)c1	?	nt	9.2µM*	-26.7	?	?
O=C(NC12CC3CC(CC(C3)C1)C2)C1CC(=O)N(c2ccc(Br)cc2)C1 (stereo unspecified)	23.1µM*	?	6.8%	4.9	3.0%	13µM*
CCc1noc(C)c1C(=O)N(CC)CC(=O)NCc1ccc(Cl)cc1	-22.5%	12.9%	-1.4%	4.9	-4.5%	0.1%
Cc1ccc(C(=O)NCCc2csc(C)n2)cc1	-8.0%	?	2.1%	-12.8	?	?
Cc1sc(NC(=O)C2CC(=O)N(Cc3ccco3)C2)nc1-c1ccccc1 (stereo unspecified)	?	nt	-20.9%	-20.5	-13.9%	?

From PubChem
